Data: PubChem BioAssay (Tox21)
Records with an inconclusive call do not appear. The source made the active and inactive calls. Unless noted, calls follow the shape of the full dose curve.

How the values were obtained:
[1] = Nuclear factor erythroid 2-related factor 2/antioxidant responsive element (Nrf2/ARE) small molecule agonists: qHTS cell viability counter screen in human keratinocytes (AID 1919968; active = well fitted curve in the direction sought with a large enough effect in the repeat runs; an effect the other way counts as inactive or inconclusive; also: nearly all actives have a fitted effect of over 55% in size; also: potency is read from the fitted curve at half-maximal effect)
Procedure, shortened: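 In human HaCaT keratinocytes stably expressing an ARE-driven luciferase, compound exposure lasted 23 h at 37 C under 5% CO2. Viable cells are quantified with a protease-based fluorogenic reagent (CellTiter-Fluor) read 1 h after addition.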

[2] = Nuclear factor erythroid 2-related factor 2/antioxidant responsive element (Nrf2/ARE) small molecule agonists: luciferase reporter gene qHTS assay in human keratinocytes (AID 1919969); also: nearly all actives have a fitted effect of over 35% in size
[3] = target: Gonadotropin-releasing hormone receptor (Homo sapiens) (UniProt P30968); assay: Human gonadotropin-releasing hormone receptor (GnRHR) small molecule agonists, calcium flux assay in GnRHR-HEK293 cells (AID 1920063); also: nearly all actives have a fitted effect of over 35% in size
Sequence of Gonadotropin-releasing hormone receptor (Homo sapiens) (P30968 whole entry, looked up): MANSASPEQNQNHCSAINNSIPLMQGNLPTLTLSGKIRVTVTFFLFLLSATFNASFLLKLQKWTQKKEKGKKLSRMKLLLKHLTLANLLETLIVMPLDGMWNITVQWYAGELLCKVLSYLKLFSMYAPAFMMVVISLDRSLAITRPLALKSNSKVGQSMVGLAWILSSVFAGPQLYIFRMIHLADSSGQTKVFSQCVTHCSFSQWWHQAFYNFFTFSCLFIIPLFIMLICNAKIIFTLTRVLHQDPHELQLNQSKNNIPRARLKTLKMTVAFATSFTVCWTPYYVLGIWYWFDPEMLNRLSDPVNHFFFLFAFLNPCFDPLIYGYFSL
Procedure, shortened: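 Intracellular calcium rise is the read-out: engineered human GnRHR HEK293 cells, dye-loaded, are exposed to DMSO-dissolved compounds and fluorescence at Ex/Em 480/540 is tracked for 3 min.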

[4] = target: KiSS-1 receptor (Homo sapiens) (UniProt Q969F8); assay: Human kisspeptin (KISS1R) small molecule agonists, calcium flux assay in KISS1R-HEK293 cells (AID 1920064; active = well fitted curve in the direction sought with a large enough effect in the repeat runs; an effect the other way counts as inactive or inconclusive)
Sequence of KiSS-1 receptor (Homo sapiens) (Q969F8 whole entry, looked up): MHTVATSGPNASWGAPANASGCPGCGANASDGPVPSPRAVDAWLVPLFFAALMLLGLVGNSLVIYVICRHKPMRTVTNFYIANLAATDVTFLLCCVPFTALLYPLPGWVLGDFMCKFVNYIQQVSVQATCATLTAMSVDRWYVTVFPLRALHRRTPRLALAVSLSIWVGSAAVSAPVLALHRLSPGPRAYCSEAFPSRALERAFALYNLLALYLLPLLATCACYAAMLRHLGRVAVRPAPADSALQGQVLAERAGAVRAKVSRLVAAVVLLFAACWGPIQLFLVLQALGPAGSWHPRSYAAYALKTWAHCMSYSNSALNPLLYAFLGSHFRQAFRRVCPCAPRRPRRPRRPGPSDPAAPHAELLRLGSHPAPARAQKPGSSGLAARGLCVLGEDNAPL
Procedure, shortened: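 Concentration-response testing used 15 concentrations in triplicate on human KISS1R-expressing HEK293 cells. Calcium-dependent fluorescence (Ex/Em 480/540) was followed kinetically for 3 min after compound transfer.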

[5] = G protein-coupled receptor (GPCR) small molecule agonists, calcium flux assay: HEK293 wild type cell line counter screen (AID 1920065)
Procedure, shortened: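 Fluorescence intensity signals activation. After overnight (18 h) culture and a 1 h calcium dye load at 37 C, compounds are added by pin tool and the plate read at 480/540 nm for 3 min in 1 s steps.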

[6] = p53 small molecule agonists, cell-based qHTS assay with human liver microsomes (AID 1963577);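 also: p53 response element beta-lactamase reporter cells with liver microsomes plus NADPH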
Procedure, shortened: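 Metabolically competent format: test substances, human liver microsomes and NADPH (both 0.5 mg/mL final) incubated with p53RE-bla cells 16 h at 37 C. Beta-lactamase reporter signal then quantified by fluorescence.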

[7] = p53 small molecule agonists, cell-based qHTS assay with rat liver microsomes (AID 1963578)
Procedure, shortened: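 Each plate received p53RE-bla cells, then compound, then rat liver microsomes and NADPH (both 0.5 mg/mL final). Plates were held 16 h at 37 C, and beta-lactamase activity was detected with LiveBLAzer over 2 h.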

[8] = p53 small molecule agonists, cell-based qHTS assay with rat liver microsomes: qHTS cell viability counter screen (AID 1963580); also: nearly all actives have a fitted effect of over 45% in size
Procedure, shortened: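 Cytotoxicity counter screen: intracellular ATP read by CellTiter-Glo luminescence in the p53 reporter wells. HCT-116 p53RE-bla cells were treated for 16 h at 37 C alongside rat liver microsomes and NADPH, each 0.5 mg/mL final.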

[9] = p53 small molecule agonists, cell-based qHTS assay: qHTS cell viability counter screen (AID 1963581); also: nearly all actives have a fitted effect of over 45% in size
Procedure, shortened: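 Luminescence from CellTiter-Glo, reflecting ATP content, serves as the cytotoxicity measure; it is taken after the 2 h reporter substrate step in HCT-116 p53RE-bla cells dosed for 16 h at 37 C.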

[10] = target: 5-hydroxytryptamine receptor 2A (Homo sapiens) (UniProt P28223); assay: 5-hydroxytryptamine receptor 2A (HTR2A) small molecule antagonists, cell-based qHTS assay (AID 1963586); also: nearly all actives have a fitted effect of over 45% in size; also: potency is read from the fitted curve at half-maximal effect
Sequence of 5-hydroxytryptamine receptor 2A (Homo sapiens) (P28223 whole entry, looked up): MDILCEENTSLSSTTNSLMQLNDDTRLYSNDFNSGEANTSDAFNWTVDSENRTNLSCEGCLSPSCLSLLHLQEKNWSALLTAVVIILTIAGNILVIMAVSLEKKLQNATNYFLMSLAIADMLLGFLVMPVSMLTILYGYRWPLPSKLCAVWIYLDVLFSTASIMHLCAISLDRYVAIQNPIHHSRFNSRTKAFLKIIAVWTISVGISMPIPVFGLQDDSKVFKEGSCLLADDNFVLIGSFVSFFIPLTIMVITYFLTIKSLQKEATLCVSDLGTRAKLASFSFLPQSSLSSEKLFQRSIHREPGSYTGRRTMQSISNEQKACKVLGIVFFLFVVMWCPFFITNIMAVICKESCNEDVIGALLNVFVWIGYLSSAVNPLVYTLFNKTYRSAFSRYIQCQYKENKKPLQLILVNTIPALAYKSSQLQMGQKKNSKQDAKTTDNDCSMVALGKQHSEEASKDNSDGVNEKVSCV
Procedure, shortened: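 CHO cells stably expressing human HTR2A were plated for 18 h at 37 C, then loaded with calcium dye for 1 h. Compounds were preincubated 5 min at room temperature before DOI (4 nM solution) was added. Kinetic fluorescence was read for 3 min.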

[11] = target: 5-hydroxytryptamine receptor 2A (Homo sapiens) (UniProt P28223); assay: 5-hydroxytryptamine receptor 2A (HTR2A) small molecule agonists, cell-based qHTS assay (AID 1963587); also: nearly all actives have a fitted effect of over 30% in size; also: potency is read from the fitted curve at half-maximal effect
Procedure, shortened: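 Kinetic calcium-flux fluorescence (2 min, 1 sec intervals) after compound addition in agonist mode. HTR2A-CHO cells were cultured 18 h, then dye-loaded 1 h at 37 C.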

[12] = target: Muscarinic acetylcholine receptor M1 (Homo sapiens) (UniProt P11229); assay: Cholinergic receptor muscarinic 1 (CHRM1) small molecule antagonists, cell-based qHTS assay (AID 1963588); also: nearly all actives have a fitted effect of over 40% in size
Sequence of Muscarinic acetylcholine receptor M1 (Homo sapiens) (P11229 whole entry, looked up): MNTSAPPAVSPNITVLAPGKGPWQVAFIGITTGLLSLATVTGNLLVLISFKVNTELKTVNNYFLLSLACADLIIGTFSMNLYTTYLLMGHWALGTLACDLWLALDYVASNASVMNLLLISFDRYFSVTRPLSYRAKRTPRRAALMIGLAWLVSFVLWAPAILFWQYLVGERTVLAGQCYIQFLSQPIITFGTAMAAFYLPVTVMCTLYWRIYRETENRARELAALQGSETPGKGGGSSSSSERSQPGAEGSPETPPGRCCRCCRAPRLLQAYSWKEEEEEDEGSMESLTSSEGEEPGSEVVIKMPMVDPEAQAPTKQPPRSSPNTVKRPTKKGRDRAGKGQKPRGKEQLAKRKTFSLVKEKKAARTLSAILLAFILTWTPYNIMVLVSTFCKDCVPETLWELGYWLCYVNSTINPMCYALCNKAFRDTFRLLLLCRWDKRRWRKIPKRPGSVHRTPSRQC
Procedure, shortened: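 Compounds were tested at 15 concentrations in three independent runs. Dye-loaded CHRM1-CHO cells were exposed 5 min at room temperature before stimulation by acetylcholine added at 50nM. Intracellular calcium was read kinetically on FDSS for 3 min.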

[13] = target: Muscarinic acetylcholine receptor M1 (Homo sapiens) (UniProt P11229); assay: Cholinergic receptor muscarinic 1 (CHRM1) small molecule agonists, cell-based qHTS assay (AID 1963589); also: nearly all actives have a fitted effect of over 35% in size
Procedure, shortened: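 Fluorescent calcium dye reports M1 activation in stably transfected CHO cells. Compounds, 15 concentrations, added after 1 h dye loading at 37 C; kinetic reading at 1 sec intervals.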

[14] = cAMP Responsive Elements (CRE) small molecule agonists, cell-based qHTS assay (AID 1963590)
Procedure, shortened: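 Compound exposure lasted 3 h at 37 C/5% CO2 in CRE-bla HEK 293T cells grown in assay medium with 10% dialyzed FBS and 25 mM HEPES. Reporter signal came from LiveBLAzer B/G FRET substrate, 2 h, room temperature.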

[15] = cAMP Responsive Elements (CRE) small molecule antagonists, cell-based qHTS assay (AID 1963591; active = well fitted inhibition curve with a large enough effect in the signal ratio in the repeat runs, not every such curve was filed as active; the % refers to the signal ratio)
Procedure, shortened: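 Stimulation used NKH477 at a final 0.25 uM for 3 h in compound-treated CRE-bla HEK293T cells, seeded 18 h beforehand. Reporter activity was measured with LiveBLAzer B/G FRET substrate after 2 h at room temperature.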

[16] = target: Beta-2 adrenergic receptor (Homo sapiens) (UniProt P07550); assay: Adrenergic beta2 receptor (ADRB2) small molecule antagonists, cell-based qHTS assay (AID 1963592); also: series mostly up to about 92 µM; nearly all actives have a fitted effect of over 50% in size
Sequence of Beta-2 adrenergic receptor (Homo sapiens) (P07550 whole entry, looked up): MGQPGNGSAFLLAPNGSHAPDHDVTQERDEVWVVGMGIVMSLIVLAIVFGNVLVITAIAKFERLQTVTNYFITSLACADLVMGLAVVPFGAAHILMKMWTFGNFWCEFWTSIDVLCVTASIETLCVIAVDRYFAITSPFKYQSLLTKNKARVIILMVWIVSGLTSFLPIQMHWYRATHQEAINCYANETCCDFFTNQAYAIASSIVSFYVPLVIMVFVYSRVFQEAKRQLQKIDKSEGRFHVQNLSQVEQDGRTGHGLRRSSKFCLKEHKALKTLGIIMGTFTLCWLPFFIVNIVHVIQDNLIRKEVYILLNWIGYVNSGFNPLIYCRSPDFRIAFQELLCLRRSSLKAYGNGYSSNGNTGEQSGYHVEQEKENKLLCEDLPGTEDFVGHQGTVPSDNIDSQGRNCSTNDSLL
Procedure, shortened: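 Assay format: CHO-ADRB2 cells, 18-20hr seeding at 37C/5% CO2, then compound plus 1nM isoproterenol agonist mix for 0.5hr RT. Homogeneous time-resolved fluorescence cAMP detection after 1hr, expressed as 665/615 nm ratio.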

[17] = target: D(2) dopamine receptor (Homo sapiens) (UniProt P14416); assay: Dopamine D2 receptor (DRD2) small molecule antagonists, cell-based qHTS assay (AID 1963595; active = well fitted inhibition curve with a large enough effect in the signal ratio in the repeat runs, with a control signal flat; the % refers to the signal ratio)
Sequence of D(2) dopamine receptor (Homo sapiens) (P14416 whole entry, looked up): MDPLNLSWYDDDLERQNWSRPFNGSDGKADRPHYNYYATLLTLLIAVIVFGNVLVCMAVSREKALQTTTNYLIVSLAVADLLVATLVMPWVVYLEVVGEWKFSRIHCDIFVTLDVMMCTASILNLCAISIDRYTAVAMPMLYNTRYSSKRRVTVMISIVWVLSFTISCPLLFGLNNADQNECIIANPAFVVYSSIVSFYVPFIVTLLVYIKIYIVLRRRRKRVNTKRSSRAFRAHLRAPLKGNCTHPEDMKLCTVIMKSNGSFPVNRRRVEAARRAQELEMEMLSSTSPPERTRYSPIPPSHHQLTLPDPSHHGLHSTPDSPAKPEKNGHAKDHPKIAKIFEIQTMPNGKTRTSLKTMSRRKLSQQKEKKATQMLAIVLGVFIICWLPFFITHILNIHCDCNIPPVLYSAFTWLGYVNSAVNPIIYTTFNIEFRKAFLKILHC
Procedure, shortened: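 Readout: HTRF cAMP, cAMP-d2 competing with cellular cAMP for anti-cAMP cryptate, read after 1 h. Cells: DRD2-HEK293. Conditions: 0.1 mM Ro20-1724, 12 nM quinpirole, 200 nM NKH477, 30 min RT.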

[18] = p53 small molecule agonists, cell-based qHTS assay (AID 1963582; active = well fitted activation curve with a large enough effect in the signal ratio in the repeat runs, not every such curve was filed as active; the % refers to the signal ratio)
Procedure, shortened: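 After plating, p53RE-bla cells sat 5 h in the incubator; compounds or DMSO vehicle were pinned in; a 16 h incubation at 37 C followed; FRET substrate was added and, 2 h later at RT, fluorescence was measured.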

[19] = target: D(2) dopamine receptor (Homo sapiens) (UniProt P14416); assay: Dopamine D2 receptor (DRD2) small molecule agonists, cell-based qHTS assay (AID 1963594); also: nearly all actives have a fitted effect of over 35% in size; also: potency is read from the fitted curve at half-maximal effect
Procedure, shortened: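 cAMP accumulation in DRD2-HEK293 cells measured by HTRF after 1 h detection; compounds added 10 min before NKH477 (200nM […]) forskolin-analogue stimulation, 30 min at room temperature, with Ro20-1724 present at 0.1 mM final.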
% is scaled to controls: 0 for no effect and ±100 for the full control effect.

Cc1cccc(C)c1NC(=O)c1ccccc1C(=O)O
inactive: Potency [1] | Potency [2] | Potency [3] | outcome [4] | outcome [5] | Potency [6] | Potency [7] | Potency [8] | Potency [9] | Potency [10] | Potency [11] | Potency [12] | Potency [13] | Potency [14] | Potency [15] | Potency [16] | Potency [17]

Oc1cccc(O)c1O
inactive: Potency [1] | Potency [2] | Potency [3] | outcome [4] | outcome [5] | Potency [6] | Potency [7] | Potency [8] | Potency [9] | Potency [18] | Potency [14] | Potency [16] | Potency [19] | Potency [17]

O=C1c2ccccc2S(=O)(=O)N1CCCCN1CCN(c2ncccn2)CC1
active: Potency [19] 2.76 µM
inactive: Potency [1] | Potency [2] | Potency [3] | outcome [4] | outcome [5] | Potency [6] | Potency [7] | Potency [8] | Potency [9] | Potency [18] | Potency [11] | Potency [12] | Potency [13] | Potency [14] | Potency [15] | Potency [16] | Potency [17]

CCCCCCCCCCCCCCCC/C=C/C1CC(=O)OC1=O (configuration not stated)
inactive: Potency [1] | Potency [2] | Potency [3] | outcome [4] | outcome [5] | Potency [6] | Potency [7] | Potency [8] | Potency [9] | Potency [11] | Potency [12] | Potency [13] | Potency [14] | Potency [15] | Potency [19] | Potency [17]

NC(=O)C(c1ccccc1)(c1ccccc1)[C@@H]1CCN(CCc2ccc3c(c2)CCO3)C1
inactive: Potency [1] | Potency [2] | Potency [3] | outcome [4] | outcome [5] | Potency [6] | Potency [7] | Potency [8] | Potency [9] | Potency [18] | Potency [13] | Potency [14] | Potency [16] | Potency [19] | Potency [17]

C[N+]1(CC2COC(c3ccccc3)(C3CCCCC3)O2)CCCCC1 (configuration not stated)
inactive: Potency [1] | Potency [2] | Potency [3] | outcome [4] | outcome [5] | Potency [6] | Potency [7] | Potency [8] | Potency [9] | Potency [10] | Potency [11] | Potency [12] | Potency [13] | Potency [16] | Potency [19] | Potency [17]

C=CCN1CCc2nc(N)sc2CC1
inactive: Potency [1] | Potency [2] | Potency [3] | outcome [4] | outcome [5] | Potency [6] | Potency [7] | Potency [8] | Potency [18] | Potency [12] | Potency [13] | Potency [14] | Potency [15] | Potency [16] | Potency [17]
active: Potency [10] 4.1 µM | Potency [11] 6.01 µM | Potency [19] 0.119 µM

CCCCCCCCCCCCCCN(CCO)CCO
active: Potency [1] 27.3 µM | Potency [11] 21.9 µM
inactive: Potency [2] | Potency [3] | outcome [4] | outcome [5] | Potency [6] | Potency [7] | Potency [8] | Potency [9] | Potency [10] | Potency [16] | Potency [19] | Potency [17]

COc1cnc(NS(=O)(=O)c2ccc(N)cc2)nc1
inactive: Potency [1] | Potency [2] | Potency [3] | outcome [4] | outcome [5] | Potency [6] | Potency [7] | Potency [8] | Potency [18] | Potency [10] | Potency [11] | Potency [12] | Potency [13] | Potency [14] | Potency [15] | Potency [16] | Potency [19] | Potency [17]

CNC(=O)c1cc(Oc2ccc(NC(=O)Nc3ccc(Cl)c(C(F)(F)F)c3)cc2)ccn1
inactive: Potency [2] | Potency [3] | outcome [4] | outcome [5] | Potency [6] | Potency [7] | Potency [8] | Potency [9] | Potency [11] | Potency [12] | Potency [13] | Potency [19] | Potency [17]
active: Potency [1] 26.6 µM

NS(=O)(=O)c1cc2c(cc1Cl)NC(C(Cl)Cl)NS2(=O)=O (configuration not stated)
inactive: Potency [1] | Potency [2] | Potency [3] | outcome [4] | outcome [5] | Potency [6] | Potency [7] | Potency [8] | Potency [9] | Potency [18] | Potency [14] | Potency [15] | Potency [19] | Potency [17]

O=C(O)CCC(=O)OC[C@@H](NC(=O)C(Cl)Cl)[C@H](O)c1ccc([N+](=O)[O-])cc1
inactive: Potency [1] | Potency [2] | Potency [3] | outcome [4] | outcome [5] | Potency [6] | Potency [7] | Potency [8] | Potency [18] | Potency [10] | Potency [11] | Potency [12] | Potency [13] | Potency [14] | Potency [15] | Potency [16] | Potency [19] | Potency [17]

CN1[C@@H]2CC[C@H]1CC(OC(=O)C(O)c1ccccc1)C2 (some centres not stated)
inactive: Potency [1] | Potency [2] | Potency [3] | outcome [4] | outcome [5] | Potency [6] | Potency [7] | Potency [8] | Potency [9] | Potency [18] | Potency [15] | Potency [16] | Potency [19] | Potency [17]

CC(=O)CC(=O)OC(C)(C)C
inactive: Potency [1] | Potency [2] | Potency [3] | outcome [4] | outcome [5] | Potency [6] | Potency [7] | Potency [8] | Potency [9] | Potency [11] | Potency [12] | Potency [14] | Potency [15] | Potency [19] | Potency [17]

CC(C)C[C@@H](N)C(=O)O
inactive: activity change, negative = cytotoxicity [1] 2.62% [at 19 µM] | activity, positive = activation [2] -3.08% [at 19 µM] | activity change [3] 0.203% [at 11.8 µM, stronger effect = higher value] | activation [4] -0.242% [at 15.8 µM] | activation [5] -0.27% [at 11.8 µM] | activation [6] -1.67% [at 13.5 µM] | activation [7] -1.65% [at 13.6 µM] | activity change, negative = cytotoxicity [8] -0.234% [at 13.5 µM] | activity change, negative = cytotoxicity [9] -2.8% [at 13.5 µM] | activation [18] -0.189% [at 13.5 µM] | activation [11] 2.38% [at 15.9 µM] | activation [14] 0.0359% [at 19 µM] | activity change, negative = inhibition [15] -5.02% [at 18.9 µM] | activity change, negative = inhibition [16] 9.37% [at 19 µM] | activation [19] 5.36% [at 19 µM] | activity change, negative = inhibition [17] 4.57% [at 18.9 µM]
